# Results published in the supplement of paper PMC3545927.
# Some of the results follow. No count for the full screen is at hand.
# B1: HC1487 (peptide)
# chain: CAIRTEEAIYAGNASASA
# B2: HC649 (peptide)
# chain: CASQMETKLIAGNASASA
# B3: HC449 (peptide)
# chain: CANTLHCPTDAGNASASA
# B4: FS-817 (peptide)
# chain: CALAWRSGRVAGNASASA
# B5: FS-1631 (peptide)
# chain: CAHLERHKRVAGNASASA
# B6: FS-903 (peptide)
# chain: CAYSHRHKRVAGNASASA
# B7: HC1235 (peptide)
# chain: CAVGLHEYPVAGNASASA
# B8: HC2050 (peptide)
# chain: CAVVCCSVSYAGNASASA
# B9: HC1763 (peptide)
# chain: CAMEECSQHAAGNASASA
# B10: HC1721 (peptide)
# chain: CAMENCSQHLAGNASASA
# B11: HC1847 (peptide)
# chain: CATFPCSGSWAGNASASA
# B12: FS-1966 (peptide)
# chain: CARQKRSDLYAGNASASA
# B13: FS-2631 (peptide)
# chain: CALQKRSSRHAGNASASA
# B14: HC295 (peptide)
# chain: CAATLCSALYAGNASASA
# B15: HC948 (peptide)
# chain: CAQTKQSGENAGNASASA
# B16: FS-1984 (peptide)
# chain: CAIGKRSVEYAGNASASA
# B17: FS-2246 (peptide)
# chain: CADQKRSLESAGNASASA
# B18: FS-1768 (peptide)
# chain: CARQKRILVNAGNASASA
# B19: HC1008 (peptide)
# chain: CAIPDREVLYAGNASASA
# B20: FS-2591 (peptide)
# chain: CARQYRSAYYAGNASASA
# B21: FS-3038 (peptide)
# chain: CARQKRSVENAGNASASA
# B22: FS-2323 (peptide)
# chain: CAYPKRSSEVAGNASASA
# B23: HC1474 (peptide)
# chain: CAAWKSKKTPAGNASASA
# B24: HC685 (peptide)
# chain: CAGRDKNQVEAGNASASA
# B25: HC588 (peptide)
# chain: CAAQLHVWIPAGNASASA
# B26: HC659 (peptide)
# chain: CAINGLPVSAAGNASASA
# B27: HC1363 (peptide)
# chain: CAWSTVSSEAAGNASASA
# B28: FS-3037 (peptide)
# chain: CARQKRSSEAAGNASASA
# B29: FS-2361 (peptide)
# chain: CARQKRIHSAAGNASASA
# B30: FS-2170 (peptide)
# chain: CARQKRSVSIAGNASASA
# B31: HC1398 (peptide)
# chain: CADRLQVLDSAGNASASA
# B32: HC1024 (peptide)
# chain: CAQFKQKALGAGNASASA
# B33: HC661 (peptide)
# chain: CAPVSARRGRAGNASASA
# B34: HC1507 (peptide)
# chain: CANCGYRRCRAGNASASA
# B35: HC592 (peptide)
# chain: CAPLNVRGGRAGNASASA
# B36: HC2180 (peptide)
# chain: CAECVTSTWVAGNASASA
# B37: FS-169 (peptide)
# chain: CAGVARVRKSAGNASASA
# B38: HC667 (peptide)
# chain: CAGPADGMVSAGNASASA
# B39: FS-875 (peptide)
# chain: CASVNRNKKSAGNASASA
# B40: FS-429 (peptide)
# chain: CAGKSRLKKSAGNASASA
# B41: FS-661 (peptide)
# chain: CAGVARFYRSAGNASASA
# B42: FS-127 (peptide)
# chain: CAGPARPWKSAGNASASA
# B43: HC2316 (peptide)
# chain: CAGVPCHRPSAGNASASA
# B44: FS-290 (peptide)
# chain: CARPSRLKKFAGNASASA
# B45: FS-786 (peptide)
# chain: CAGRARCYRSAGNASASA
# Biological target: furin, P09958
# Assay: furin cleavage Z-score vs untreated control; higher = more cleavage, active = 3.5 or more, inactive = 1 or less, 8 variable residues between constant flanks
# How it was run: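 Purified furin cleaved 8-mer peptides that were fused to a cDNA oligonucleotide and held on magnetic beads by their N-terminus. Each 0.01 ml reaction used a 1:10 enzyme:substrate ratio in 50 mM HEPES pH 7.5 with CaCl2 and NaCl and ran 7.5, 15 or 30 min. Released DNA was adapter-tagged by PCR and sequenced, and read counts gave abundance. The cleavage Z-score came from log counts against furin-free reactions, lowess-adjusted and scaled by median absolute deviation.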
# furin, P09958, sequence (P09958 whole entry): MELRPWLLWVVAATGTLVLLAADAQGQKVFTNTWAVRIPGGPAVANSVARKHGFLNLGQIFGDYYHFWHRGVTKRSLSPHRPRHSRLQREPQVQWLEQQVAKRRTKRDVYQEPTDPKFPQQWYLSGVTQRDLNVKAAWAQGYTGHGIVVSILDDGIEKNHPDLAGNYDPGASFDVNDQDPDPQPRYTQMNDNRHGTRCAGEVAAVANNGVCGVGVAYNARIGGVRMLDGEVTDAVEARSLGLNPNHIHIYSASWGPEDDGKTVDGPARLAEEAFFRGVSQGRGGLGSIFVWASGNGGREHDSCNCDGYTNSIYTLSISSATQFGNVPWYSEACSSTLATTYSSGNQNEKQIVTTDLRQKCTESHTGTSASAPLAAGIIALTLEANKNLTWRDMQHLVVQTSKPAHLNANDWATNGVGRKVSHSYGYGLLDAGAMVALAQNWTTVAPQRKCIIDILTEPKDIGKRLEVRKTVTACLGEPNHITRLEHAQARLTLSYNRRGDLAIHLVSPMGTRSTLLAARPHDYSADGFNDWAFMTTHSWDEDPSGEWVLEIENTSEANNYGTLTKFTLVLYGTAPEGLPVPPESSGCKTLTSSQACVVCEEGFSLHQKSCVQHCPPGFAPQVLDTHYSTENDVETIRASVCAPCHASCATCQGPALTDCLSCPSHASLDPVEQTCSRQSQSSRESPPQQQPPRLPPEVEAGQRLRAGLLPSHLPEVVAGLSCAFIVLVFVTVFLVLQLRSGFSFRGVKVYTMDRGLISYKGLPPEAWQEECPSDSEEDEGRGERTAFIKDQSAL
Sequence,furin cleavage Z-score (7.5 min),furin cleavage Z-score (15 min),furin cleavage Z-score (30 min)
B1,-0.614 (inactive),-0.579 (inactive),-0.877 (inactive)
B2,1.65,0.44 (inactive),-0.0666 (inactive)
B3,-0.243 (inactive),-1.86 (inactive),-0.583 (inactive)
B4,-2.25 (inactive),-0.244 (inactive),0.218 (inactive)
B5,7.08 (active),8.35 (active),8.68 (active)
B6,5.57 (active),7.12 (active),6.65 (active)
B7,-0.411 (inactive),-0.271 (inactive),-1.96 (inactive)
B8,-0.658 (inactive),-0.454 (inactive),-0.515 (inactive)
B9,-0.182 (inactive),-0.0436 (inactive),1.21
B10,0.959 (inactive),2.87,0.898 (inactive)
B11,-0.0484 (inactive),-0.806 (inactive),-1.82 (inactive)
B12,4.32 (active),5.36 (active),5.43 (active)
B13,5.41 (active),7.89 (active),8.89 (active)
B14,1.6,-0.694 (inactive),0.385 (inactive)
B15,-0.725 (inactive),-1.67 (inactive),-1.53 (inactive)
B16,1.53,2.52,3.58 (active)
B17,-0.764 (inactive),-1.16 (inactive),-0.0942 (inactive)
B18,-0.183 (inactive),-1.46 (inactive),0.612 (inactive)
B19,-1.25 (inactive),-0.885 (inactive),-0.354 (inactive)
B20,-0.594 (inactive),0.967 (inactive),2.18
B21,10.2 (active),9.71 (active),8.9 (active)
B22,-0.277 (inactive),-2 (inactive),0.081 (inactive)
B23,-0.115 (inactive),0.0818 (inactive),-0.362 (inactive)

Sequence,furin cleavage Z-score (7.5 min),furin cleavage Z-score (15 min),furin cleavage Z-score (30 min)
B24,0.288 (inactive),-0.161 (inactive),-1.36 (inactive)
B25,-0.31 (inactive),-0.454 (inactive),-0.108 (inactive)
B26,-0.744 (inactive),-0.464 (inactive),-0.336 (inactive)
B27,1.2,-0.449 (inactive),0.19 (inactive)
B28,9.89 (active),9.51 (active),6.34 (active)
B29,-1.05 (inactive),-0.069 (inactive),-0.712 (inactive)
B30,3.57 (active),5.04 (active),6.27 (active)
B31,1.26,0.665 (inactive),0.144 (inactive)
B32,0.453 (inactive),-0.904 (inactive),0.989 (inactive)
B33,3.67 (active),2.35,2.39
B34,-0.406 (inactive),-0.477 (inactive),0.265 (inactive)
B35,-0.486 (inactive),0.851 (inactive),0.124 (inactive)
B36,0.903 (inactive),2.44,0.32 (inactive)
B37,7.76 (active),6.48 (active),7.18 (active)
B38,0.24 (inactive),0.132 (inactive),-1.59 (inactive)
B39,-0.482 (inactive),-0.223 (inactive),1.34
B40,3.94 (active),3.83 (active),4.7 (active)
B41,6.6 (active),7.47 (active),8.24 (active)
B42,0.451 (inactive),-1.62 (inactive),-1.1 (inactive)
B43,0.883 (inactive),-1.9 (inactive),1.03
B44,-0.934 (inactive),-0.739 (inactive),-0.88 (inactive)
B45,5.83 (active),5.27 (active),4.62 (active)
